Test results taken from PubChem BioAssay.
Calls of active or inactive are those of the source.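 The calls were made as follows: active = inhibition at or above 50% relative to wild type and mutant plate controls; inactive = inhibition below 50%.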

experiment: inhibitors of Chlamydomonas gravitaxis, primary screen, whole organism, Chlamydomonas reinhardtii, WT vs cilia-less mutant, absorbance, 96-well (AID 463189); conditions: OD600 absorbance, 2 days, at 10 µM, active compounds read high;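 also: 0% = wild type cc124 cells in DMSO and 100% = ciliumless bld1 mutant cells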

inhibition, inactive:
O=C(O)CCC(NC(=O)c1ccccc1C(=O)O)C(=O)O (stereo not given) 1.62%, O=C(O)c1ccccc1Nc1ccccc1 8.09%, COc1ccccc1N1CCN(CCN(C(=O)c2ccc(F)cc2)c2ccccn2)CC1 0.605%, CC(C)C[C@H](NC(=O)[C@@H](O)[C@H](N)Cc1ccccc1)C(=O)O 3.44%, O=C(/C=C/c1ccc(O)cc1)c1ccc(O)cc1O 2.79%, Cc1cc2c(cc1Cl)N(C(=O)Nc1ccnc3ccccc13)CC2 -0.614%, NC1(C(=O)O)CCc2cc(C(=O)O)ccc21 (stereo not given) 4.42%, O=C(O)C1CCCNC1 (stereo not given) -1.36%, O=C(O)C1=CCNCC1 0.676%, CCN(c1nc(N)c(C(=O)N=C(N)N)nc1Cl)C(C)C 7.11%, O=C(c1ccc(OCCN2CCCCC2)cc1)c1c(-c2ccc(O)cc2)sc2cc(O)ccc12 4.7%, Nc1ncnc2c1ncn2[C@@H]1O[C@H](C(=O)NC2CC2)[C@H](O)C1O (stereo not given in full) 7.98%, NCCc1cnc[nH]1 2.56%, NC(N)=N[C@@H](CCC(=O)O)C(=O)O 2.13%, CC(C)N(CCC(=O)c1ccc2ccccc2c1)Cc1ccccc1 10.3%, COc1cc2c(cc1OC)-c1cc(=Nc3c(C)cc(C)cc3C)n(C)c(=O)n1CC2 10.5%, Oc1ccc(C2CNCc3sccc32)cc1O (stereo not given) 10.1%, Cc1ccc(C(=O)Nc2ccc(S(=O)(=O)O)c3cc(S(=O)(=O)O)cc(S(=O)(=O)O)c23)cc1NC(=O)c1cccc(NC(=O)Nc2cccc(C(=O)Nc3cc(C(=O)Nc4ccc(S(=O)(=O)O)c5cc(S(=O)(=O)O)cc(S(=O)(=O)O)c45)ccc3C)c2)c1 -3.04%, FC(F)(F)c1cc(CO[C@H]2CCCN[C@H]2c2ccccc2)cc(C(F)(F)F)c1 14.5%, CCOC(=O)C12CC1/C(=N/O)c1ccccc1O2 (stereo not given) 6.31%, O=C(O)CC1CCCc2ccccc2C1O (stereo not given) 4.59%, C[N+](C)(C)CCOC(=O)CCC(=O)OCC[N+](C)(C)C -7.41%, O=C(O)[C@H]1NCCC[C@H]1C(=O)O -0.478%, O=C(O)Cc1c[nH]c2ccc(O)cc12 -4.32%, CNCCNS(=O)(=O)c1cccc2cnccc12 5.09%, C=C1C(=O)O[C@@H]2[C@H]3O[C@]3(C)CCC=C(C)CC[C@@H]12 4.91%, COC(=O)Nc1nc2ccc(C(=O)c3cccs3)cc2[nH]1 11.2%, Oc1ccc(-c2nc(-c3ccc(F)cc3)c(-c3ccncc3)[nH]2)cc1 7.36%, CC(N)C1CCC(C(=O)Nc2ccncc2)CC1 (stereo not given) 3.82%, C[C@@H](NC(=O)/C(C#N)=C/c1ccc(O)c(O)c1)c1ccccc1 4.46%, Fc1ccc(CN(C2=NCCN2)c2c(Cl)cccc2Cl)cc1 -0.588%, N[C@@H](CC(=O)O)C(=O)O 4.32%, Cc1ccccc1/C=C/C1=NCCN1 3.42%, CN(C)c1nc(N)c(C(=O)N=C(N)N)nc1Cl 1.32%, Cn1ccnc1 9.19%, COc1cc(C(=O)OCCCN2CCCN(CCCOC(=O)c3cc(OC)c(OC)c(OC)c3)CC2)cc(OC)c1OC 9.83%, CC(C)C[C@H]1C(=O)N2CCC[C@H]2[C@]2(O)O[C@](NC(=O)[C@@H]3C=C4c5cccc6[nH]c(Br)c(c56)C[C@H]4N(C)C3)(C(C)C)C(=O)N12 9.22%, CC(C)(C)c1onc(OCP(=O)(O)O)c1CC(N)C(=O)O (stereo not given) 9%, CC(C(=O)O)c1cccc(C(=O)c2ccccc2)c1 (stereo not given) -4.65%

inhibition, active:
Cc1cc(N)c2ccccc2[n+]1CCCCCCCCCC[n+]1c(C)cc(N)c2ccccc21 147%
